For experiment [1], the system named is Zika virus NS2B-NS3 protease (linked construct). The experiment in a line: Primary screen NINDS Rhodamine qHTS for Zika virus inhibitors (AID 1347160). Note: nearly all actives have a fitted effect of over 55% in size. Note: potency is the fitted concentration of half-maximal effect. Put shortly:
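Purified linked NS2B-NS3 protease (NS2B hydrophilic domain joined to NS3 protease by flexible linker), 25 nM in 10 mM Tris-HCl pH 8.0, 0.01% Tween 20. Compounds titrated, 15 min preincubation at room temperature; 1.5 microM Rhodamine110 substrate, FITC fluorescence change over 15 min.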

Experiment [2] concerns the target Calcium and integrin-binding protein 1 (Homo sapiens) (UniProt Q99828). The experiment in a line: Primary qHTS for Identification of Calcium Integrin Binding Protein 1 (CIB1) Competitor (AID 1508620). Note: top concentration of the series differs between compounds; % is set by controls: 0 for no effect and ±100 for the full control effect. A digest of the protocol: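 Fluorescence polarization competition: GST-tagged CIB1 (1 uM final) preincubated with compound 15 min at room temperature, then FITC-labelled alphaIIb peptide (100 nM final) added. After 15 min at room temperature, polarization read at Ex 480/Em 540.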

A short description of experiment [3]: Primary qHTS for inhibitors of nuclear receptor binding SET domain protein 2 (NSD2) in an isogenic RCH-ACV NSD2 p.E1099K mutant (9B) (AID 1645876). Note: potency is the fitted concentration of half-maximal effect; nearly all actives have a fitted effect of over 70% in size.
Experiment [4] can be described thus: Primary qHTS for inhibitors of nuclear receptor binding SET domain protein 2 (NSD2) in an RCH-ACV wild type WT cells (2C) (AID 1645877). Note: potency is the fitted concentration of half-maximal effect; nearly all actives have a fitted effect of over 70% in size.
The target in experiment [5] is Glutathione peroxidase 1 (Homo sapiens) (UniProt P07203). The experiment in a line: Primary qHTS Assay for Inhibitors of Recombinant Selenoprotein Glutathione Peroxidase 1 (GPX1) (AID 1845191). Note: nearly all actives have a fitted effect of over 65% in size. Put shortly:
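GR-coupled assay: compounds preincubated 30 min at room temperature with GPX1, then reaction started with CHP; final 10 nM GPX1, 1 mM GSH, 0.5 mM CHP, 0.5 mM NADPH, 100 nM GR, 0.01% BSA, pH 7.5 Tris buffer. NADPH fluorescence (340/450 nm) read at 0 and 15 min.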

Experiment [6] addresses Phospholipid hydroperoxide glutathione peroxidase GPX4 (Homo sapiens) (UniProt P36969). The experiment in a line: Primary qHTS Assay for Inhibitors of Recombinant Selenoprotein Glutathione Peroxidase 4 (GPX4) (AID 1845192). Note: % is set by controls: 0 for no effect and ±100 for the full control effect; nearly all actives have a fitted effect of over 65% in size. The following applies: outcome: dose series up to 50 µM unless noted. A digest of the protocol:
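GR-coupled assay: recombinant GPX4 preincubated 30 min with compound at room temperature; final 200 nM GPX4, 1 mM GSH, 0.5 mM cumene hydroperoxide, 0.5 mM NADPH, 100 nM GR, 0.01% BSA, pH 7.5 Tris. NADPH fluorescence (340/450 nm) read at 0 and 15 min.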

Experiment [7] addresses Luciferin 4-monooxygenase (Photinus pyralis) (UniProt P08659). The experiment in a line: Primary firefly luciferase (FLuc) qHTS assay for identification of artifact compounds. (AID 1845220). Note: nearly all actives have a fitted effect of over 60% in size. Put shortly: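 Titrated compounds were incubated 15 min at RT, protected from light, with luciferin and ATP at 10 uM; reaction started with 10 nM FLuc, luminescence imaged at 5 min, and concentration-response fitted by Hill equation.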

The test system of experiment [8] is Nanoluciferase (engineered Oplophorus gracilirostris luciferase). The experiment in a line: Primary Nanoluciferase (NLuc) qHTS assay for identification of artifact compounds. (AID 1845222).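 Note: NLuc secreted into diluted conditioned medium of S16 cells; 0% = DMSO and -100% = no enzyme.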 Put shortly:
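qHTS format, against NLuc in S16 cell-conditioned medium. Nano-Glo substrate 1:100 was added after 15 min at room temperature. Luminescence was taken after a further 5 min.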

A short description of experiment [9]: Primary redox qHTS assay for identification of artifact compounds. (AID 1845223).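 Note: 0% = DMSO and 100% = reference compound.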 Put shortly:
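Amplex Red (25 uM) and HRP (250 mU/mL) in HBSS, with compounds for 15 min, then 250 uM DTT for 30 min, room temperature, dark. Fluorescence 525/598 nm read; normalized to DMSO and 10 uM DA3003; Hill fit.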

Another experiment relates to HaCat. The experiment in a line: Cytotoxic Profiling of Annotated Libraries Using Quantitative High-Throughput Screening (AID 1296008). For max response: % is set by controls: 0 for no effect and ±100 for the full control effect. Note: nearly all actives have a fitted effect of over 60% in size. The following applies: Five cell lines viability, CellTiter-Glo ATP luminescence, 48-72 h; max response: hits give low values. A digest of the protocol: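 Cells exposed to compounds for 48 or 72 hr at 37 degrees Celsius. Viability read as ATP-coupled luminescence with CellTiter-Glo after 10 min at room temperature.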

The next experiment has as its system CASKI. The experiment in a line: Primary qHTS to identify gynecologic anti-cancer compounds using libraries of approved drugs and bioactive compounds (AID 1345084). Note: nearly all actives have a fitted effect of over 55% in size. Note: potency is the fitted concentration of half-maximal effect. Conditions: Gynecologic cancer cell panel viability, ATPlite luminescence, 48 h; series mostly up to 57.5 µM. A digest of the protocol: (§1)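 ATP-based viability (ATPlite), 1,000 cells/well, 16 h pre-incubation, 48 h compound at 37 C, 5% CO2, 15 min RT before read.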

In a further experiment the test system is Es-2. The description is as above. Conditions: Gynecologic cancer cell panel viability, ATPlite luminescence, 48 h; series mostly up to 57.5 µM. Put shortly:
as §1

The test system of the next experiment is HeLa. Described as above. The following applies: Gynecologic cancer cell panel viability, ATPlite luminescence, 48 h; series mostly up to 57.5 µM. Put shortly: as §1
The subject of a further experiment is Hek293T. The description is as above. The following applies: Gynecologic cancer cell panel viability, ATPlite luminescence, 48 h, control line for the selectivity index; series mostly up to 57.5 µM. A digest of the protocol: as §1
The subject of a further experiment is JEG-3. The experiment is described as above. The following applies: Gynecologic cancer cell panel viability, ATPlite luminescence, 48 h; series mostly up to 57.5 µM. A digest of the protocol: as §1
The next experiment deals with OV90. The description is as above. Conditions: Gynecologic cancer cell panel viability, ATPlite luminescence, 48 h; series mostly up to 57.5 µM. Put shortly:
as §1

Another experiment deals with Tov-21-G. The experiment is described as above. Conditions: Gynecologic cancer cell panel viability, ATPlite luminescence, 48 h; series mostly up to 57.5 µM. A digest of the protocol:
as §1

For the next experiment, the system named is Tov112D. The experiment is described as above. The following applies: Gynecologic cancer cell panel viability, ATPlite luminescence, 48 h; series mostly up to 57.5 µM. A digest of the protocol:
as §1

The next experiment concerns C33A. Described as above. Conditions: Gynecologic cancer cell panel viability, ATPlite luminescence, 48 h; series mostly up to 57.5 µM. A digest of the protocol: as §1

Six compounds from PubChem BioAssay (NCATS) can be followed below.

Molecules are shown by their SMILES. Values joined by “and” are separate entries in the source; they are usually repeats but may differ in a detail not shown here. Equal entries are not always repeated. Records with an inconclusive call do not appear. Active and inactive are the calls of the source. Calls come from the whole dose curve; as a rule, active = well fitted curve in the direction sought with a large enough effect; inconclusive = small, poorly fitted or top-dose-only effect, or another doubt; inactive = no such curve, though single readings can be large; an effect the other way counts as inactive or inconclusive.

Chain of Calcium and integrin-binding protein 1 (Homo sapiens) (Q99828 whole entry, looked up): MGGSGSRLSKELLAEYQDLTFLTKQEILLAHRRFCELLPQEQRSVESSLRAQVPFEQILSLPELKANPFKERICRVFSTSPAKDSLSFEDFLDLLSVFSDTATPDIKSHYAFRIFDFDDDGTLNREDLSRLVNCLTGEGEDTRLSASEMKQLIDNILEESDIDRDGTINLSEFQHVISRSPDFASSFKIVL
Chain of Glutathione peroxidase 1 (Homo sapiens) (P07203 whole entry, looked up): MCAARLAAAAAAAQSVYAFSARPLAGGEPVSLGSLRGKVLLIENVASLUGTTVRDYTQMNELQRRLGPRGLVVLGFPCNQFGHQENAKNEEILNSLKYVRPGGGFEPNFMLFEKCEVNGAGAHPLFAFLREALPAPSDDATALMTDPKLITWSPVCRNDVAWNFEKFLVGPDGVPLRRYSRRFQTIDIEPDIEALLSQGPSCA
Chain of Phospholipid hydroperoxide glutathione peroxidase GPX4 (Homo sapiens) (P36969 whole entry, looked up): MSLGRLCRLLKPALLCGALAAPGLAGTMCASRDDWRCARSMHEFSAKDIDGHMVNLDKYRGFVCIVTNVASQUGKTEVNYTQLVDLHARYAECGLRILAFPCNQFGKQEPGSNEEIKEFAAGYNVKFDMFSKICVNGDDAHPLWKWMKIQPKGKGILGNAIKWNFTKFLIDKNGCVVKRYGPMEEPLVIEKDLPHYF

Take `O=C(NC(NC(=S)Nc1ccc(F)c([N+](=O)[O-])c1)C(Cl)(Cl)Cl)C(c1ccccc1)c1ccccc1` (stereo unspecified): the Potency result in experiment [1], in experiment [5], in experiment [6], in experiment [7], in experiment [8] and in experiment [9] was “inactive” throughout. Further, the Potency result in the experiment on CASKI, with Es-2, with HeLa, with Hek293T, in the experiment on JEG-3 and in the experiment with OV90 was “inactive” in each case. Further, the Potency result with Tov-21-G and in the experiment with Tov112D was “inactive” in each case. The result in [2] was inactive. Besides, the Potency in experiment [3] is 5.41 µM (active) and 16.4 µM (active); in [4] it was 20.6 µM (active). Also, the max response with HaCat is -1.87% (inactive).
On to `CCCCn1ccc(N2CCC(c3ccccc3)CC2)c(Cl)c1=O`, for which the Potency entry in [1], in experiment [5], in experiment [6], in [8] and in experiment [9] was “inactive” throughout. In addition, the outcome (in [2]; in the experiment on HaCat) was inactive. Moreover, the Potency in experiment [3] was 23 µM (active); in [4], 18.3 µM (active); in the experiment with Es-2, 28.2 µM (active); in the experiment with Hek293T, 31.6 µM (active); in the experiment on Tov-21-G it was 28.2 µM (active).
For the compound `CC1OC2OC3C(OCC(O)C3O)OC(=O)C34CCC(C)(C)CC3C3=CCC5C6(C)CC(O)C(OC7OC(CO)C(O)C(O)C7OC7OCC(OC(=O)CC(C)(O)CC(=O)OC1C(OC1OCC(O)C(O)C1O)C2O)C(O)C7O)C(C)(CO)C6CCC5(C)C3(C)CC4O` (stereo unspecified), the Potency result (in experiment [1]; in experiment [5]; in experiment [6]; in experiment [7]; in the experiment on JEG-3) was “inactive” throughout. In [2], the outcome was inactive. Moreover, the Potency in [3] is 2.52 µM (active); in experiment [4], 3.17 µM (active); with OV90, 10 µM (active).
With `Cc1ccc(C(=O)N2CCN(c3ccc([N+](=O)[O-])cc3)CC2)cc1Cl`, the Potency entry in experiment [1], in experiment [5], in experiment [6], in experiment [7], in experiment [8] and in [9] was “inactive” throughout. For the same compound, the Potency entry with C33A, in the experiment with CASKI, with Es-2, in the experiment on HeLa, in the experiment with Hek293T and in the experiment on JEG-3 was “inactive” each time. Also, the Potency entry with OV90, with Tov-21-G and in the experiment on Tov112D was “inactive” each time. The outcome in experiment [2] was inactive. Further, the Potency in [3] is 12.9 µM (active); in experiment [4] it was 11.5 µM (active). In the experiment with HaCat, the max response is -12.6% (inactive).
As for `O=C(NCc1ccc(Oc2ccccc2)cc1)c1nc(-c2cc(Br)c(O)c(Br)c2)no1`, the values for the Potency in [1] and in [4] were 2.51 µM (active) and 20.5 µM (active), respectively. For the same compound, the Potency entry (in experiment [5]; in experiment [6]; in experiment [7]; in [8]; with C33A; in the experiment with CASKI) was “inactive” each time. The Potency entry with Es-2, in the experiment with HeLa, with Hek293T, in the experiment with JEG-3, in the experiment on OV90 and with Tov-21-G was “inactive” each time. In the experiment with Tov112D, the Potency result was “inactive”. Also, in the experiment on HaCat, the call was inactive.
As for `CCOC(=O)c1cnn(-c2ccc(NC(=O)C(Cl)=C(Cl)Cl)cc2)c1C(F)(F)F`, the Potency result in [1], in experiment [5], in experiment [6], in experiment [7], in experiment [8] and in [9] was “inactive” throughout. The Potency entry with Es-2, in the experiment with HeLa and in the experiment on Hek293T was “inactive” throughout. Also, the outcome in [2] was inactive. The Potency was 11.5 µM (active) in experiment [3] and 6.49 µM (active) in experiment [4].
